Reference: PubChem BioAssay (NCI)
About 83,000 compounds went through this panel and 20% of them were active in at least one assay; those are over-represented in the sample as a whole.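 Step 1: grow cells in 96-well plates. Step 2: add test compound at a single concentration. Step 3: incubate 48 h. Step 4: record percent growth.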 Unmarked numbers belong to inactive results. The source made the active and inactive calls. How the source made its calls: active means growth percent below 10; inactive means the rest.

Assays:
Experiment in all cases: NCI-60 one-dose screen, 48 h (100 = growth as untreated, 0 = no growth, -100 = all killed)
Conditions in all cases: 10 µM unless noted
NCI-H23 lung = system: NCI-H23 lung
NCI-H226 lung = system: NCI-H226 lung
NCI-H322M lung = system: NCI-H322M lung
HOP-62 NSCLC = system: HOP-62 NSCLC
NCI-H460 lung = system: NCI-H460 lung
HOP-92 NSCLC = system: HOP-92 NSCLC
NCI-H522 lung = system: NCI-H522 lung
A549/ATCC NSCLC = system: A549/ATCC NSCLC
786-0 renal = system: 786-0 renal
COLO 205 colon = system: COLO 205 colon
DU-145 prostate = system: DU-145 prostate
K-562 leukemia = system: K-562 leukemia
MALME-3M melanoma = system: MALME-3M melanoma
MDA-MB-231 breast = system: MDA-MB-231 breast
RXF 393 renal = system: RXF 393 renal
SF-268 CNS = system: SF-268 CNS
SF-295 CNS = system: SF-295 CNS
SF-539 CNS = system: SF-539 CNS
M14 melanoma = system: M14 melanoma

Row | Structure (SMILES) | growth (NCI-H23 lung) [%] | growth (NCI-H226 lung) [%] | growth (NCI-H322M lung) [%] | growth (HOP-62 NSCLC) [%] | growth (NCI-H460 lung) | growth (HOP-92 NSCLC) | growth (NCI-H522 lung) [%] | growth (A549/ATCC NSCLC) [%] | growth (786-0 renal) [%] | growth (COLO 205 colon) [%] | growth (DU-145 prostate) [%] | growth (K-562 leukemia) [%] | growth (MALME-3M melanoma) | growth (MDA-MB-231 breast) [%] | growth (RXF 393 renal) | growth (SF-268 CNS) [%] | growth (SF-295 CNS) [%] | growth (SF-539 CNS) [%] | growth (M14 melanoma) [%]
1 | CC1CCc2c(sc(NC(=O)CSc3nnc4ccccn34)c2C(N)=O)C1 (configuration not stated) | 109 | 103 | 121 | 110 | 106% | 97.8% | 108 | 118 | 115 | 126 | 144 | 117 | 181% | 102 | 1.36% (active) | 109 | 93.6 | 137 | 117
2 | CN(C)C1CCC(NC2=CC(=O)C=CC2=O)CC1 (configuration not stated) | 110 | 116 | 102 | 116 | 109% | 118% | 90.2 | 106 | 121 | 128 | 107 | 111 | 115% | 109 | 118% | 99.9 | 128 | 112 | 107
3 | Cc1c(C(=O)NCc2ccccc2)[n+](=O)c2cc(F)ccc2n1[O-] | 90.1 | 103 | 117 | 94.8 | 109% | 64.3% | 90.9 | 109 | 101 | 123 | 99.8 | 214 | 114% | 111 | 33.1% | 111 | 88.4 | 103 | 99.5
4 | CSc1ccccc1C#C/C=C\C#Cc1ccccc1N1CCCC1=O | 53.4 | 62.5 | 91.5 | 60.2 | 24.7% | 40.7% | 70.5 | 63.2 | 71.1 | 65.2 | 85.7 | 14.7 | 50% | 51 | 52.9% | 56.6 | 65.3 | 55.1 | 64.5
5 | O=[N+]([O-])c1cccc(-c2cc(-c3cc(Br)ccc3O)[nH]n2)c1 | 28.5 | 52.6 | 24.4 | 25.2 | 7.48% (active) | 4.45% (active) | 15.1 | 21.7 | 27.2 | 17.6 | 35.1 | 12.4 | 5.27% (active) | 27 | 58.1% | 23.6 | 40.4 | 34 | 35.6
6 | CCCCn1c(=O)c(C2CNC(=O)c3ccccc3N2)cc2ccccc21 (configuration not stated) | 95 | 111 | 111 | 91.8 | 102% | 95.2% | 92.5 | 97.1 | 92.4 | 111 | 108 | 99.3 | 107% | 77.5 | 111% | 98.9 | 96.8 | 89.9 | 107
7 | NC(N)=NC(N)=Nc1ccccc1-c1ccccc1 | 100 | 111 | 105 | 115 | 105% | 109% | 106 | 105 | 106 | 125 | 114 | 104 | 110% | 116 | 112% | 113 | 113 | 110 | 108
8 | Cc1ccnc2nc(C(=O)OCC(=O)Nc3ccc(-c4ccccc4)cc3)nn12 | 99.5 | 110 | 112 | 94.5 | 119% | 69.7% | 107 | 99.3 | 99.8 | 104 | 109 | 61.8 | 115% | 104 | 49.7% | 113 | 92.7 | 95.6 | 99.9
